GDH-TPI counter-1: inhibits GDH-TPI coupling enzymes, artifact for Mtb FBA screen; hit rate 1.2% among 360,000; inhibition, % at 4.8 µM; GDH-TPI coupled enzyme counterscreen, NADH absorbance; in the data active = inhibition above about 30%;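 note: 0% = DMSO wells and 100% = wells lacking the enzyme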
Mtb betalactam: beta-lactam sensitization of Mtb H37Rv; hit rate 0.27% among 330,000; inhibition, % at 25 µM; M. tuberculosis H37Rv growth with meropenem, percent inhibition;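 note: growth measured after seven days incubation then overnight dye step; 0% = bacteria only wells and 100% = bacteria with antibiotic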
FBA Mtb inh: Mtb fructose-bisphosphate aldolase inhibition | AID 588726 | purified M. tuberculosis FBA, fluorescence read-out | hit rate 2.3% among 360,000 | inhibition, % at 1 µM; in the data active = inhibition above about 27%;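 note: 0% = vehicle and 100% = reference inhibitor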
Target sequence (P9WQA3 whole entry, looked up): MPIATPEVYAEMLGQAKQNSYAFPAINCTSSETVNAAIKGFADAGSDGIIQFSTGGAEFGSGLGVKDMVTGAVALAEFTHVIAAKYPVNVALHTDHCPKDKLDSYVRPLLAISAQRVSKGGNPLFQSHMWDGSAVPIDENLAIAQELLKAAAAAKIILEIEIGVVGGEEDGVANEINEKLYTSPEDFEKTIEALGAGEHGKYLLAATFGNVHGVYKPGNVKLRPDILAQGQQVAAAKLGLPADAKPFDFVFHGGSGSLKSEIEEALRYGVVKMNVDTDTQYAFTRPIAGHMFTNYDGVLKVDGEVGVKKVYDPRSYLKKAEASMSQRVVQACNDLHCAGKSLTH
CCHF vOTU inh: CCHFV vOTU protease inhibition. AID 651958. inhibition, % at 11.5 µM. Pep-AMC fluorescence. hit rate 0.55% among 370,000; in the data active = inhibition above about 30%; note: 0% = vehicle wells with enzyme and 100% = no enzyme wells
MazEF act: activators of E. coli MazEF toxin-antitoxin RNase | P0AE70 | FAM/BHQ RNA-DNA oligo cleavage fluorescence, 5 h | activation, % at 20 µM | hit rate 0.32% among 350,000 | AID 504720; in the data active = activation above about 50%
Target sequence (P0AE70 whole entry, looked up): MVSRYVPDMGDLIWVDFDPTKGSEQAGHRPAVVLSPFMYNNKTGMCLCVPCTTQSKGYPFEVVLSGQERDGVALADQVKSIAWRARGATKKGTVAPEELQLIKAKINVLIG
Mtb FBA confirm: Mtb FBA inhibition, confirmed; shares compounds with FBA Mtb inh; inhibition, % at 1 µM; hit rate 78% among 5,600; purified M. tuberculosis FBA, fluorescence read-out; in the data active = inhibition above about 27%;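 note: 0% = vehicle wells and 100% = reference inhibitor wells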
GDH-TPI counter-2: inhibits GDH-TPI coupling enzymes, flagging Mtb FBA hits | shares compounds with FBA Mtb inh | AID 652141 | GDH-TPI coupled enzyme counterscreen, fluorescence | inhibition, % at 1 µM | hit rate 81% among 5,600; in the data active = inhibition above about 10%
GDH-TPI dose: counter-screen for M. tuberculosis FBA inhibitors: GDH-TPI dose response | shares compounds with FBA Mtb inh | GDH-TPI coupled enzyme assay, fluorescence, artifact counterscreen | IC50, µM | hit rate 79% among 170
The depositor's hits bear a star; ? = inconclusive; . = no result given; + = active, no number. Only some compounds are listed: those with a hit (about 4% of all), similar ones and a draw of the others. Unless noted, the rule behind the calls is not given here.

SMILES	GDH-TPI counter-1	Mtb betalactam	FBA Mtb inh	CCHF vOTU inh	MazEF act	Mtb FBA confirm	GDH-TPI counter-2	others
CC1(C)CC(=O)c2cnc(NC(=O)Cc3ccc(Cl)cc3)nc2C1	5.1	-4.5	0.5	0.4	2.3	.	.
O=C1CCCC2=C1[C@@]1(O[C@H]3C=CC=CN23)C(=O)N(c2ccccc2)c2ccccc21	.	.	.	20.9	.	.	.
CCc1n[nH]c(=S)n1/N=C/c1c(C)nn(-c2ccccc2)c1Cl	6.1	-8.6	-0.4	4.0	0.7	.	.
CN(C)c1ccc(P(=O)(OC2CCCCC2)C(O)c2ccccn2)cc1 (stereo not given)	7.3	2.6	68.1*	10.0	0.6	73.2*	79.2*
CN(Cc1cnccn1)C(=O)CC1C(=O)NCCN1Cc1cccc(Oc2ccccc2)c1 (stereo not given)	5.2	-11.6	28.4*	4.3	3.2	85.5*	77.1*
c1ccc(-c2nc3ccccc3o2)nc1	-4.8	-6.3	29.1*	9.8	7.0	6.9	1.2
COc1ccc2c(C)cc(=O)[nH]c2c1	21.3	4.6	-6.0	12.3	4.1	.	.
CC/C=C\[C@H](O)[C@H](O)C1=C(C)C(=O)[C@]2(O1)C(=O)N[C@@](OC)(C(=O)c1ccccc1)[C@@H]2O	.	.	.	1.9	.	.	.
O=[N+]([O-])c1cc(Cl)cc(/C=N/Nc2nc3ccccc3s2)c1O	1.9	100.2	-0.7	-7.2	-1.2	.	.
COc1ccc(OC)c(/C=N/NC(=O)CC(=O)NCc2ccccc2)c1	-3.5	3.6	29.3*	-46.4	-3.5	111.2*	103.2*
CCCCCCCCN1C(=O)[C@H](CC(=O)NCCCOCCCC)C[C@@]2(C(=O)OC)CC(C)(C)CC=C12	.	.	.	22.0	.	.	.
COc1ccc(COCC(O)CN2CCC(CN3C(=O)c4cccc5cccc(c45)C3=O)CC2)cc1OC (stereo not given)	14.4	92.1	30.4*	-0.2	12.5	-1.0	-2.3
C=CCNc1cnn(-c2ccc(C)cc2)c(=O)c1Sc1ccc(C)cc1	3.1	1.8	41.1*	2.7	0.0	55.8*	46.8*
C[C@H](NC(=O)C[C@@H]1C[C@@H]2c3cc(NC(=O)C4CCC4)ccc3O[C@@H]2[C@@H](CO)O1)c1ccccc1	.	.	.	6.7	.	.	.
COc1ccc(NC(=O)CSc2nnc(-c3cccs3)o2)cc1Cl	.	.	.	-4.2	.	.	.
Cc1ccc(CN2CCCCC(NC(=O)c3cccc(F)c3)C2=O)cc1 (stereo not given)	.	.	.	4.0	.	.	.
O=C(Nc1cccc2ccccc12)N1CCN(Cc2ccccc2)CC1	-12.8	11.3	32.8*	-3.0	3.7	96.3*	74.2*
N#Cc1nc(-c2ccccc2)oc1NCCN1CCCCC1	-9.2	0.3	80.7*	-51.3	5.0	66.7*	67.5*
CCN(CC)C(=O)Cn1cc(S(=O)(=O)CC(=O)NC2CCCCC2)c2ccccc21	-10.1	-10.6	32.9*	15.8	-0.6	98.9*	83.4*
Nc1nc2nccc(-c3ccccn3)n2n1	6.4	-1.0	38.5*	-17.6	4.3	+	+
OCC1(Cc2ccccc2F)CCCN(Cc2c(F)ccc(F)c2F)C1 (stereo not given)	2.3	8.4	-0.9	-1.9	3.8	.	.
Cc1ccccc1CN1CCCCC(NC(=O)C2CCCC2)C1=O (stereo not given)	.	.	.	8.3	.	.	.
Oc1ccc2c(c1)OCC1(O)Cc3cc(O)c(O)cc3C21 (stereo not given)	7.8	.	4.0	-4.7	.	.	.
CN1CCc2c(sc3c2C(=O)NC(c2cccc(OC(=O)c4cccs4)c2)N3)C1 (stereo not given)	13.9	42.2	4.5	-4.6	-72.3	.	.
CN1CCN(c2ccc(CNC(=O)c3ccc(-c4cnn(C)c4)c4ccoc34)cc2)CC1	0.9	.	-1.7	17.2	.	.	.
SMILES	GDH-TPI counter-1	Mtb betalactam	FBA Mtb inh	CCHF vOTU inh	MazEF act	Mtb FBA confirm	GDH-TPI counter-2	others
CCCC(=O)N1CCC1(C)C(=O)Nc1ccc2nccnc2c1 (stereo not given)	23.9	.	43.0*	-30.7	.	45.4*	23.8*
COc1ccc(-c2ccc(-c3nnc(Cc4ccc(OC)c(OC)c4)o3)cc2)cc1	14.7	-21.9	39.0*	-2.2	-13.5	-3.7	-2.4
CCCC(=O)Nc1nnc(-c2ccc3c(c2)OCO3)s1	6.1	-4.1	37.6*	-19.0	-2.7	114.9*	102.7*
O=c1cc(-c2ccco2)oc2c1ccc1ccccc12	20.5	42.8	49.2*	-21.9	-14.5	+	+
COc1cc(Cn2c3ccc(NC(=O)CCc4ccc(O)cc4)cc3c(=O)n2C)ccc1F	9.3	.	111.0*	-73.5	.	168.7*	125.4*
Cc1ccc(-c2csc3nc4cc(C(=O)NC5CCC(O)CC5)ccc4c(=O)n23)cc1 (stereo not given)	5.7	-7.0	30.2*	2.4	13.9	0.1	-1.5
CCOC(=O)[C@]12CCCC=C1N(Cc1ccc(OC)cc1)C(=O)[C@@H]2CC(=O)NCCCN1CCCC1=O	.	.	.	-4.3	.	.	.
COc1ccccc1C(=O)NCc1ccc(-c2nc3ccccc3s2)cc1	12.2	52.2	-0.7	-16.6	1.8	.	.
Cc1cc(-c2ccccc2)n2nc(N)nc2n1	2.4	-1.3	33.6*	-25.3	1.9	97.5*	76.1*
COc1cccc(/C=N/NC(=O)c2c(C)nc3ccc(Br)cn23)c1	12.7	-0.1	1.7	-6.6	10.8	.	.
CCOc1c2ccc(C(=O)NCCCCc3ccccc3)cc2nn1CC	11.2	-4.5	47.9*	-28.0	5.3	5.4	-1.2
Cc1nn(CCC(=O)NNC(=O)NCc2ccccc2)c(C)c1[N+](=O)[O-]	.	.	.	-6.8	.	.	.
N#Cc1nc(-c2ccco2)oc1NCCc1ccccc1	20.4	43.5	41.0*	-2.1	6.2	48.8*	39.8*
COc1cc(/C=C(\C#N)C(=O)NCC2CCCO2)ccc1OCCC(C)C (stereo not given)	7.2	65.3	-1.8	-11.6	16.0	.	.
CCOC(=O)[C@@]12CN(C(=O)OC(C)(C)C)CC=C1N(Cc1ccc(OC)cc1)C(=O)[C@H]2CC(=O)NCCCOC	.	.	.	8.4	.	.	.
COC(=O)[C@]1(CNC(=O)C(C)(C)C)CC(=O)N(C)[C@@H]1c1ccccc1	.	.	.	0.7	.	.	.
COc1ccc(-c2cc(-c3nc4ccccn4c3NCc3ccccc3)ccc2OC)cc1	-2.5	81.0	36.3*	-3.4	-13.0	166.5*	136.3*
CCN(CC)Cc1c(O)ccc2c(=O)c(-c3ccccc3Cl)coc12	31.3*	0.3	84.9*	-119.9	-3.3	+	+
CN(Cc1cnccn1)C(=O)CC1C(=O)NCCN1Cc1cccc(F)c1 (stereo not given)	-4.9	-6.3	-0.5	16.9	3.9	.	.
O=S(=O)(CC1NCCc2ccccc21)NCCc1ccccc1 (stereo not given)	.	.	.	-2.2	.	.	.
CC(O)Cn1nc([N+](=O)[O-])nc1N (stereo not given)	0.0	-11.2	31.0*	27.2	3.0	180.2*	152.7*
Cn1c(=O)c2cc(NC(=O)Cc3ccccc3F)ccc2n1-c1ccc(C(C)(C)C)cc1	10.8	.	26.6	-15.1	.	.	.
Cc1ccc(-c2nc(CN3CCCCC3)cc(CN3CCCCC3)c2O)cc1	7.6	1.2	58.7*	-43.2	9.4	143.6*	121.8*
Cc1cc(C)c2nc3nc(C)c(C)cc3c(N)c2c1	-4.8	.	29.3*	-74.2	5.2	76.3*	47.8*
